Screening data as filed in PubChem.
MazF activator: increases E. coli MazEF RNase cleavage of RNA; FAM/BHQ RNA-DNA oligo cleavage fluorescence, 5 h; AID 504720; 0.32% of 350,000 active; P0AE70; activation, % at 20 µM; in the data active means activation above about 50%
Target sequence (P0AE70 whole entry, looked up): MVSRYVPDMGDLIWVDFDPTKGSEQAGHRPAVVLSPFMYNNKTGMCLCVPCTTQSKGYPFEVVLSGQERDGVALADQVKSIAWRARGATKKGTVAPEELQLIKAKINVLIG
BJeLR viability: kills HRASV12-expressing BJeLR cells | BJeLR (HRASV12) viability, CellTiter-Glo ATP luminescence, 48 h | inhibition, % (concentration not given with the values) | 0.17% of 300,000 active; in the data active means inhibition above about 50%; inconclusive means no clear call, values can overlap the other calls
PrP 5UTR inh: suppresses PrP 5' UTR mRNA reporter expression. cell-based PrP 5' UTR mRNA reporter, plate reader. inhibition, % (test concentration not listed). 0.35% of 340,000 active. AID 488862; in the data active means inhibition above about 52%
PrPC TRFRET: reduces human prion protein on the cell surface. P04156. cell surface PrPC, TR-FRET read-out. inhibition, % at 13.8 µM. 0.43% of 370,000 active; in the data active means inhibition above about 24%
PrP 5UTR single: prion 5' UTR mRNA inhibition, cherry-pick retest; shares compounds with PrP 5UTR inh; cell-based prion protein 5' UTR reporter, plate reader; inhibition, % at 2.5 µM; 48% of 1,100 active; in the data active means inhibition above about 54%; inconclusive means no clear call, values can overlap the other calls
Numbers stand for hits; – = inactive; ? = inconclusive; · = no result given. In the library only some 1.1% were active in any assay of this set; here they are far more common.

SMILES	MazF activator	BJeLR viability	PrP 5UTR inh	PrPC TRFRET	PrP 5UTR single
CCc1ccc(C(=O)Nc2nc3ccccc3[nH]2)cc1	–	–	63	–	?
CC(C)(C)c1ccc(C(=O)N2CCCCCC2=O)cc1	–	–	59	–	?
O=[N+]([O-])c1ccccc1Nc1c2ccccc2nc2ccccc12	–	–	–	–	·
O=S1(=O)c2ccc(N3CCSCC3)cc2Oc2ccccc2CN1Cc1cn(Cc2ccccc2C(F)(F)F)nn1	·	·	·	–	·
N/C(=N\OC(=O)c1ccc2ccccc2c1)c1ccccn1	–	–	53	–	–
Cc1ccccc1C(=O)N[C@H](C(=O)N1CCC[C@H]1C(=O)NCCc1ccccc1Cl)c1ccccc1	·	·	·	–	·
COc1ccccc1CCc1nnc(CCC(=O)N(C)Cc2cccc3ncccc23)o1	–	–	58	–	–
O=C(Nc1ccc(OCc2ccccc2Cl)cc1)c1cccnc1	–	–	66	–	71
O=C(N[C@H](C(=O)N1CCC[C@H]1C(=O)NCc1ccccc1)c1ccccc1)c1ccc(Cl)c(Cl)c1	·	·	·	–	·
Cc1cc2cc(CNC(=O)c3ccc(Br)o3)ccc2n1C	–	–	–	–	·
O=C(c1ccc(Br)cn1)N1CCC(Oc2cccnc2)CC1	·	·	·	–	·
CCOc1ccc(-c2cc(N)n(S(=O)(=O)c3ccc(OC)c(OC)c3)n2)cc1	–	–	–	–	·
O=C(Nc1cccc(Cl)c1)NN(c1ccccc1)C1CCS(=O)(=O)C1 (stereo not drawn)	·	·	·	–	·
CCN(CC)c1nc(Oc2ccc(C(=O)OC)cc2)nc(N2CCOCC2)n1	–	–	82	–	–
O=C(Cc1ccc(NC(=O)C2CCN(C(=O)C3CCCC3)CC2)cc1)Nc1cccc(C(=O)N2CCCC2)c1	·	·	·	–	·
COc1ccc(CNCC#Cc2ccccc2)cc1	·	·	·	–	·
C=CCN1C(=O)[C@@H](CC(=O)N2CCN(C(=O)C3CC3)CC2)[C@]2(C(=O)OC)CCCCC=C12	·	·	·	–	·
COc1ccc2nc(NCCNC(=S)NCCCN3CCOCC3)c(C#N)cc2c1	–	–	78	–	?
COC(=O)[C@]12C[C@H](CC(=O)N3CCOCC3)C(=O)N(Cc3ccc4c(c3)OCO4)C1=C[C@H](COCc1ccccc1)O[C@@H]2C	·	·	·	–	·
O=C(CCS(=O)(=O)Cc1ccccc1)N1CCN(c2ccc([N+](=O)[O-])cc2)CC1	–	–	80	–	–
Cc1ccccc1N1C(=O)CC(=O)NC1=O	–	–	–	–	·
CN=c1scc(-c2ccccc2F)n1/N=C/c1ccc(O)c(O)c1O	–	–	–	–	·
CC(C)(O)/C=C/C(=O)[C@](C)(O)C1[C@H](O)C[C@@]2(C)C3CC=C4C(C[C@H](O)[C@@H](O)C4(C)C)[C@]3(C)C(=O)C[C@]12C (stereo partly drawn)	–	·	65	·	75
O=C(c1ccccc1)N1CCSc2sccc2C1=O	–	–	58	–	–
O=C1ON=C(c2ccc(Cl)c([N+](=O)[O-])c2)/C1=C/c1cccc([N+](=O)[O-])c1O	–	·	–	–	·
SMILES	MazF activator	BJeLR viability	PrP 5UTR inh	PrPC TRFRET	PrP 5UTR single
COC(=O)C1=C(c2ccccc2OCc2ccccc2)C[C@@H]2CC[C@H]1N2C(=O)NCCc1ccc(F)cc1	–	·	58	–	–
CCCNC(=O)c1ccc2c(=O)c(O)c(-c3cccc(Br)c3)[nH]c2c1	–	–	56	–	?
COc1ccc(NC(=O)Cn2c(=O)n(CC3CCCO3)c(=O)c3cc(OC)c(OC)cc32)cc1OC (stereo not drawn)	–	–	58	–	–
O=C(COC(=O)c1cc([N+](=O)[O-])ccc1N1CCOCC1)NCc1ccccc1	–	·	·	–	·
CN1C2CCC1/C(=C/c1ccccn1)C(=O)/C2=C\c1ccccn1	–	·	78	–	91
Cc1ccccc1N1C(=O)CC2(CCCC2)CC1=O	–	–	82	–	–
CCCC(=O)NCc1ccc2c(c1)cc(C)n2C	–	–	–	–	·
CCC(C)[C@H](NC(=O)[C@H](Cc1ccccc1)NC(=O)OC(C)(C)C)C(=O)NCc1ccccc1Br (stereo partly drawn)	·	·	·	–	·
Cc1ccc(S(=O)(=O)N2CCCc3nc(C)c(C)cc32)cc1	·	·	·	–	·
O=C(CC1Oc2ccccc2NC1=O)NCCCN1CCN(C2CCCCC2)CC1 (stereo not drawn)	–	–	70	–	–
COc1cccc(C(=O)O/N=C(\N)c2ccccn2)c1	–	–	52	–	91
COc1cccc(CNC(=O)c2ccc(S(=O)(=O)N3CCOCC3)cc2)c1	–	·	–	–	·
COc1ccc2nc(N3C(=O)C(O)=C(C(=O)c4ccco4)C3c3ccc(C)o3)sc2c1 (stereo not drawn)	–	·	–	–	·
O=c1c2ccccc2cnn1CCOc1ccccc1	–	–	71	–	70
COc1ccc(N)cc1CN1CCN(c2ncc(Cc3ccccc3)cn2)CC1	·	·	·	–	·
O=C(NCCc1ccccc1)c1ccc2c(c1)OCCO2	–	–	88	–	83
O=C(NCc1ccccc1)[C@@H]1CCCN1C(=O)[C@H]1CCCN1C(=O)c1ccc(OC(F)(F)F)cc1	·	·	·	–	·
CCCc1ccc(C(=O)O/N=C(\N)c2ccccn2)cc1	–	–	88	–	77
Cc1ccc(NC(=O)Cn2nnc(C(=O)NCc3ccc4c(c3)OCO4)c2N)cc1	–	–	–	–	·
Nc1ncnc2c1ncn2[C@@H]1O[C@H](CNCc2ccc(OCC(=O)Nc3ccccn3)cc2)[C@@H](O)[C@H]1O	–	·	87	–	–
Cc1cccc(CCNC(=O)CSc2nc3c([nH]2)c(=O)n(C)c(=O)n3C)c1	·	·	·	–	·
CN(C(=O)c1ccccc1C(=O)OCC(=O)NCc1cccs1)C1CCCCC1	–	–	55	–	–
COc1ccc(S(=O)(=O)n2nc(-c3ccc(Cl)cc3)cc2N)cc1OC	–	–	56	–	–
O=C(Nc1nc2ccccc2[nH]1)c1ccccc1F	–	85	85	–	85
CCOc1ccccc1NC(=O)Cn1c(=O)n(CCC(=O)NC2CCCC2)c(=O)c2ccccc21	·	–	–	·	·
SMILES	MazF activator	BJeLR viability	PrP 5UTR inh	PrPC TRFRET	PrP 5UTR single
COc1cc(-c2noc(C)c2-c2ccc(N(C)C)nc2)cc(OC)c1OC	–	–	67	–	90
Cc1ccc(NC(=O)NNC(=O)CCn2nc(C)c([N+](=O)[O-])c2C)cc1C	·	·	·	–	·
COc1ccc(S[C@]2(C(=O)NCCc3ccccc3)CC(=O)N[C@@H]2c2ccc(OC)cc2)cc1	·	·	·	–	·
COc1cccc(C(=O)O/N=C(\N)c2ccccn2)c1OC	–	–	52	–	?
CCN1CCCCC(NC(=O)Cc2ccccc2)C1=O (stereo not drawn)	·	·	·	–	·
C[C@H](O)[C@@H]1CN2CCc3c([nH]c4cccc(-c5ccc6c(c5)OCO6)c34)[C@@H]2C[C@@H]1N(C)C(=O)c1ccco1	·	·	·	–	·
CCOCCC(=O)Nc1cc(Cl)ccc1OC	–	–	–	–	·
Cc1ccc(-n2c(SCC(=O)Nc3cccc4ccccc34)nnc2-c2ccccc2)cc1	·	·	·	–	·
CC[C@]12c3[nH]c4ccccc4c3CCN1C(=O)C(CC(=O)NCCc1ccccn1)C[C@@H]2C(=O)N1CCN(C(=O)c2ccco2)CC1 (stereo partly drawn)	–	·	67	–	–
O=C1CCc2cc(S(=O)(=O)Nc3ccc4c(c3)OCCO4)ccc2N1	·	·	·	–	·
Cc1ccc(/C([O-])=C(/C(=S)NCc2ccc3c(c2)OCO3)[n+]2ccc(N(C)C)cc2)c(C)c1	–	–	66	–	–
